Screening data from PubChem.
Rango complex inh = prevents formation of the Rango-importin beta complex. Rango CFP/YFP FRET sensor + importin beta, 45 min. Potency, µM (highest dose often 92.2 µM), for inactives: at the top dose inhibition of complex formation. actives 0.031% (n = 340,000); calls by dose curve;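 further: 0% = DMSO wells and 100% = buffer wells lacking importin beta; nearly all actives have a fitted effect of over 15% in size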
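FRET biosensor (snurportin 1 IBB flanked by EYFP and cerulean), 50 nM, with compound 5 min, then 0.125 microM importin beta in PBS, 1 mM DTT, 0.02% Tween-20, 0.1% BSA. CFP/YFP ratio read after 45 min at room temperature; pre-read flags interference.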
PKM2 act = increases activity of human pyruvate kinase M2; P14618; purified PKM2, Kinase-Glo ATP luminescence, activation; response scale: 0% is enzyme alone, no compound; Potency, µM (doses to about 57.5 µM), without a hit: at the highest dose activation, actives largely listed as activators; actives 0.34% (n = 260,000); further: on the % scale 0 is the no-effect control and ±100 the full control effect; nearly all actives have a fitted effect of over 55% in size
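ATP formation by purified human PK-M2, quantified via coupled luciferase luminescence after 1 h at room temperature with 0.1 mM ADP and 0.5 mM PEP final.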
PGK inhibitor = blocks T. brucei phosphoglycerate kinase. P07378. PGK/GAPDH coupled, Kinase-Glo luminescence, 60 min. Potency, µM (highest dose often 57.5 µM), inactives show at the top dose activity change, negative = inhibition, usual class: inhibitors. actives 0.043% (n = 380,000); further: on the % scale 0 is the no-effect control and ±100 the full control effect; nearly all actives have a fitted effect of over 60% in size
Target sequence (P07378 whole entry, looked up): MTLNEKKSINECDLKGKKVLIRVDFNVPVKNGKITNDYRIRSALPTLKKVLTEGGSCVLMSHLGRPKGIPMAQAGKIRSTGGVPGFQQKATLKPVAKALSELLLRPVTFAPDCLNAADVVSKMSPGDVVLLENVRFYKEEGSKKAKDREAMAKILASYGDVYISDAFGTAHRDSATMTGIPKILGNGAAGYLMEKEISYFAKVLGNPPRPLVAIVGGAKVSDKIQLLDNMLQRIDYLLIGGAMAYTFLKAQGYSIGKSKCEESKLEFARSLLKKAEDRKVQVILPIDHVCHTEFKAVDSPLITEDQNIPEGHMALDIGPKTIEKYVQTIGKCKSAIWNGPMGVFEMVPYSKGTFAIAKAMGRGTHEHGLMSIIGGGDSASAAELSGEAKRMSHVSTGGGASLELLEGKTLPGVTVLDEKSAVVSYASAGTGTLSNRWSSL
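Luminescent ATP detection (Kinase-Glo Plus) follows a 60-minute room-temperature incubation, with wells lacking PGK as controls. Buffer: 100 mM TEA (pH 7.6), 5 mM MgCl2, 0.01% Tween-20. Coupling enzyme GAPDH (100 nM final) supplies unstable 1,3-BPG in-well.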
Tb PFK inh = T. brucei PFK enzyme inhibition. Potency, µM (highest dose often 57.5 µM), inactives show at the top dose activity, negative = inhibition, hits mostly inhibitors. T. brucei PFK, ADP-Glo luminescence. actives 0.17% (n = 330,000). O15648. AID 485367;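 further: 0% = uninhibited 1x PFK enzyme wells and -100% = no-enzyme wells; nearly all actives have a fitted effect of over 60% in size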
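In TEA buffer at pH 8.0 with 5 mM MgCl2, enzyme (1.25 nM) converted F6P (0.5 mM) and ATP (0.1 mM) for 45 min at room temperature. ADP product was read by luciferase luminescence.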
ELG1 DNA repair = inhibitors of ELG1-dependent DNA repair in HEK293T cells; HEK293T ELG1-luciferase reporter, luminescence, 16 h; DNA damage induced by 5-fluorouridine; Potency, µM (top dose mostly 46.1 µM), inactives show top-dose activity change, negative = inhibition, hits mostly inhibitors; actives 2.3% (n = 330,000); AID 504467; further: on the % scale 0 is the no-effect control and ±100 the full control effect; nearly all actives have a fitted effect of over 55% in size
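Reporter activity after DNA damage by 5-fluorouridine is monitored. Compound-treated cells incubate 16 hr at 37 °C, then ONE-Glo is added for 30 min before luminescence reading.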
Rango release inh = prevents RanGTP from dissociating the Rango-importin beta complex. O95149+P62826. Biochemical FRET Rango-importin beta, RanGTP-induced dissociation. Potency, µM (highest dose often 46.1 µM), for the others: top-dose activity change, negative = inhibition. actives 0.071% (n = 340,000); calls by dose curve; further: % of control where 0% means no effect; nearly all actives have a fitted effect of over 45% in size
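Compounds preincubate 5 min with complex of recombinant Rango and importin beta in PBS with 1 mM DTT. Ran (0.6 uM) loaded with 2 mM GTP plus 0.2 uM RCC1 starts dissociation; FRET is recorded 45 min later.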
Starred values were filed as active, the others as inactive; i = inactive; ? = inconclusive; nt = no result given; [ ] = dose if it differs, or a comment. An excerpt weighted towards active compounds, which were near 2.4% of everything screened. Unless noted, the call rests on the fitted dose curve; in most records, active means well fitted curve in the direction sought with a large enough effect; inconclusive means small, poorly fitted or top-dose-only effect, or another doubt; inactive means no such curve, though single readings can be large; an effect the other way counts as inactive or inconclusive. Potency means the concentration at half of the fitted maximal effect.

SMILES | Rango complex inh | PKM2 act | PGK inhibitor | Tb PFK inh | ELG1 DNA repair | Rango release inh
COc1ccc(CCNC(=O)c2nc(-c3cccs3)no2)cc1OC | 0% | -30% | -1% | 0% | 9.2µM* | -5%
CC(=O)Nc1c(Cl)cc(Cl)c2c1Cc1cc(Cl)ccc1-2 | 6% | nt | -4% | nt | nt | 1%
COc1cccc(CNc2ccc3[nH]c(=O)[nH]c3c2)c1OCc1ccccc1F | -3% | -21% | -3% | -3% | 9.2µM* | 2%
CCCOc1ccc(C(=O)NC(=S)NNC(=O)c2c(-c3ccccc3)noc2C)cc1 | -2% | -14% | -5% | 0% | 7.3µM* | 0%
CC(=O)c1cccc(NC(=O)c2cc3nc(-c4ccc(Br)cc4)cc(C(F)(F)F)n3n2)c1 | nt | nt | -5% | nt | nt | nt
Nc1c(C(=O)NCc2ccccc2)c2nc3ccccc3nc2n1CCCN1CCOCC1 | ? | 7% | -1% | -3% | 21µM* | ?
O=C(Nc1cccnc1)c1sc(Nc2ccccc2F)nc1-c1ccccc1 | 0% | 2% | 2% | 1% | ? | -7%
COc1ccc(-c2nc(-c3ccccc3)nc(N3CCN(C)CC3)c2C#N)cc1 | 2% | 1% | i | 0% | 21µM* | 15%
Cc1cc(=O)oc2c(C)c(OCC(=O)N3CCN(c4cccc(Cl)c4)CC3)ccc12 | 0% | 0% | i | 21µM* | ? | 9%
Cc1cc(Nc2ccc(Cl)cc2)nc(NCc2ccccc2)n1 | -2% | 8% | -3% | -3% | -1% | 8%
COc1cc(-c2nnc(CSc3nc4ccccc4s3)o2)cc(OC)c1OC | nt | -20% | nt | -2% | 12µM* | nt
COc1ccc(-n2ncc3c(SCC(=O)N4CCN(c5ccccc5OC)CC4)ncnc32)cc1 | -1% | 6% | 2% | 6% | 16µM* | 1%
C/C(Cl)=C\Cn1c(Nc2ccc(C)cc2)nc2c1c(=O)n(C)c(=O)n2C | 0% | 12% | -8% | -11% | 5.2µM* | -15%
COc1cc(S(=O)(=O)N2CCOCC2)cc(C(=O)OCC(=O)NC2CCCCC2)c1OC | ? | nt | -7% | 0% | -8% | -24%
O=C(CSc1nc(-c2ccccc2)c(-c2ccccc2)o1)NC1CCS(=O)(=O)C1 (stereo not given) | 1% | 0% | i | 3% | 23µM* | -3%
COc1ccc(CCNC(=O)c2cc(-c3ccccc3OC)on2)cc1OC | -5% | 16% | -4% | 6% | 16µM* | -14%
COCCCn1c(SCc2ccccc2)nc2cc(OC)c(OC)cc2c1=N | -1% | -1% | 3% | 2% | 16µM* | 2%
COc1ccc(C(=O)C(CN2CCCC2)c2ccccc2)cc1 (stereo not given) | 1% | -1% | -5% | 4% | 16µM* | -7%
Cc1ccc(Nc2nc(N)[nH]c(=O)c2N=O)cc1 | ? | 15% | -3% | 0% | -16% | ?
CCOC(=O)N1CCN(C(=O)COc2cccc3c2CCN(CC)C3=O)CC1 | 3% | -4% | -2% | 0% | -2% | -2%
COc1ccc(C)cc1S(=O)(=O)NC1CC1 | -4% | -11% | i | 0% | 4% | -5%
CC(C)C(=O)N1CCN(c2ccccc2NC(=O)COc2ccccc2)CC1 | 1% | -5% | 0% | -4% | ? | 32%
CC(C)OC(=O)/C(=C/c1ccc2c(c1)c1ccccc1n2C)NC(=O)c1ccccc1 | ? | -3% | i | -9% | 21µM* | -4%
Cc1ccc(-c2cc(-c3ccc(C)o3)nc(N)c2C#N)cc1 | ? | ? | -7% | 0% | ? | ?
Cc1ccc(Oc2nc3c(c(=O)n(Cc4ccccc4F)c(=O)n3C)n2C)cc1 | -1% | -2% | i | -5% | 18µM* | 1%
SMILES | Rango complex inh | PKM2 act | PGK inhibitor | Tb PFK inh | ELG1 DNA repair | Rango release inh
CCOC(=O)C1=C(C)NC(=O)NC1c1ccc2c(c1)OCO2 (stereo not given) | 0% | -10% | i | 4% | 19% | -4%
CCOc1ccccc1NC(=O)Cn1cnc2c1c(=O)n(C)c(=O)n2C | nt | nt | 0% | nt | nt | nt
COc1ccc(S(=O)(=O)c2ccc(OC)cc2)cc1 | -3% | ? | -10% | -3% | -11% | -2%
Cn1c(=O)c2c([nH]c(OCc3ccc(Cl)cc3Cl)[n+]2Cc2ccc(F)cc2)n(C)c1=O | 0% | 5% | 1% | 0% | ? | -12%
COc1ccc(OC)c(NC(=O)C(=O)c2cn(CC(=O)N3CCCC3)c3ccccc23)c1 | ? | 3% | -1% | -16% | 12µM* | 38%
COc1ccccc1CN(Cc1cc2cc(C)ccc2[nH]c1=O)Cc1nnnn1CC1CCCO1 (stereo not given) | 1% | -1% | -4% | 22% | ? | 12%
Cc1ccc(S(=O)(=O)N(C)CC(=O)NNC(=O)Cc2cccc(F)c2)cc1 | 4% | nt | -7% | ? | 10% | -3%
Cc1ccccc1C(=O)N1CCN(c2ccc(NC(=O)c3ccco3)cc2)CC1 | 2% | -9% | -3% | 5% | -9% | -15%
CCOC(=O)N1CCN(C(=O)c2ccc(Cn3c(=S)[nH]c4ccc(Br)cc4c3=O)cc2)CC1 | 0% | nt | -4% | 0% | 7.3µM* | -6%
COc1ccccc1NC(=O)CN1CCN(CC(=O)Nc2ccc(Cl)c(C(F)(F)F)c2)CC1 | -4% | -1% | -2% | 1% | 18µM* | 1%
COc1cc(-c2cc(C(=O)Nc3ccc(C)c(S(=O)(=O)N4CCOCC4)c3)c3ccccc3n2)cc(OC)c1OC | ? | nt | i | 16% | 2.1µM* | -1%
COc1cccc(/C=N/NC(=O)c2oc3nc(-c4ccccc4)cc(-c4ccco4)c3c2N)c1 | ? | 2% | 4% | 1% | 16µM* | ?
COc1ccc(Nc2nc(-c3ccccc3)nc3ccccc23)cc1 | -6% | nt | -8% | 8% | 21µM* | 0%
COc1ccc(/C=N/NC(=O)c2cccnc2)cc1CSc1nc2ccccc2s1 | -3% | -12% | -3% | -1% | 7.3µM* | 7%
C=Cc1ccc(Cn2c(=O)n(CCCOC)c(=O)c3sccc32)cc1 | 2% | -2% | -5% | -1% | 21µM* | -12%
